Bioassay records (PubChem)
An excerpt weighted towards active compounds, which were near 8.2% of everything screened.
KB-V1 cytotox: qHTS assay for MDR1-selective chemotherapeutics: Primary screen using the drug-selected MDR subline cells KB-V1 | 400,000 compounds, 3.4% hits | KB-V1 MDR cells viability, CellTiter-Glo, 72 h | Potency, µM (highest dose often 46.1 µM), hits mostly cytotoxic | AID 1347076, 2019; also: % is scaled to controls: 0 for no effect and ±100 for the full control effect; nearly all actives have a fitted effect of over 60% in size
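Luminescent ATP read-out (CellTiter-Glo, 10 min) measures survival of drug-selected KB-V1 MDR cells after 72 h, 37 degrees C compound exposure. Medium: phenol-red-free DMEM, 10% FBS. Values from fitted concentration-response curves.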
MCF10A rereplic: A quantitative high throughput screen for small molecules that induce DNA re-replication in MCF 10a normal breast cells; MCF 10A DNA re-replication, Hoechst nuclear intensity, 48 h; Potency, µM (top dose mostly 46.1 µM), for the others: top-dose activity, positive = re-replication, hits mostly activators; 350,000 compounds, 2.9% hits; AID 624296, 2012; also: % of control where 0% means no effect; nearly all actives have a fitted effect of over 50% in size
SW480 rerep: A quantitative high throughput screen for small molecules that induce DNA re-replication in SW480 colon adenocarcinoma cells | SW480 DNA re-replication, Hoechst DNA content imaging, 48 h | Potency, µM (highest dose often 46.1 µM), inactives show top-dose re-replication activation, hits mostly activators | 340,000 compounds, 1.8% hits | AID 624297, 2012; also: % of control where 0% means no effect; nearly all actives have a fitted effect of over 55% in size
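Compounds, transferred as 23 nL by pin tool, were incubated with cells for 48 hr; DNA content per nucleus was then quantified by Hoechst staining and fluorescence plate imaging.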
ELG1 DNA repair: qHTS screen for small molecules that inhibit ELG1-dependent DNA repair in human embryonic kidney (HEK293T) cells expressing luciferase-tagged ELG1. Potency, µM (top dose mostly 46.1 µM), for the others: at the top dose activity change, negative = inhibition, most hits filed as inhibitors. AID 504467, 2011. 330,000 compounds, 2.3% hits. HEK293T ELG1-luciferase reporter, luminescence, 16 h; DNA damage induced by 5-fluorouridine; also: % is scaled to controls: 0 for no effect and ±100 for the full control effect; nearly all actives have a fitted effect of over 55% in size
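Cells (2,000 per well) received 5-fluorouridine plus test compound or DMSO and were incubated 16 hr at 37 °C, 5% CO2. Luciferase activity was read by luminescence 30 min after ONE-Glo addition; signal suppression marked inhibition of damage-induced ELG1 function.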
KB-3-1 cytotox: qHTS assay for MDR1-selective chemotherapeutics: Primary screen using the parental adenocarcinoma cell KB-3-1; AID 1347075, 2019; Potency, µM (highest dose often 46.1 µM), actives largely listed as cytotoxic; KB-3-1 viability, CellTiter-Glo ATP luminescence, 72 h; 400,000 compounds, 1.4% hits; also: % is scaled to controls: 0 for no effect and ±100 for the full control effect; nearly all actives have a fitted effect of over 60% in size
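Cells are dispensed, compounds pinned in, plates held at 37 °C for 72 h, then CellTiter-Glo is added and luminescence read after 10 minutes. Cell line: parental KB-3-1 in phenol-red-free DMEM, 10% FBS.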
* marks the source's active call; other numbers are inactive results. Calls follow the shape of the dose curve; as a rule, active = well fitted curve in the direction sought with a large enough effect; inconclusive = small, poorly fitted or top-dose-only effect, or another doubt; inactive = no such curve, though single readings can be large; an effect the other way counts as inactive or inconclusive. Potency is read from the fitted curve at half-maximal effect.

For COc1cc(C(=O)N/N=C(\C)c2ccc3c(c2)OCO3)cc(OC)c1OC the results were KB-V1 cytotox 5.2µM*, MCF10A rereplic 4.1µM*, SW480 rerep 2.6µM*, ELG1 DNA repair -22% and KB-3-1 cytotox 4.6µM*.
For COc1ccc(Cc2nc3ccc(C(=O)N4CCCCC4CO)cc3o2)cc1OC (stereo unspecified) the results were KB-V1 cytotox inconclusive and KB-3-1 cytotox inactive.
`CCNC(=O)C1CCCN(C(=O)c2ccc(C(F)(F)F)cc2)CC1` (stereo unspecified) gave KB-V1 cytotox inactive and KB-3-1 cytotox inactive.
COc1cc2c(c(OC)c1OC)-c1ccc(SC)c(=O)cc1C(NC(=O)c1ccccc1)CC2 (stereo unspecified) was read as KB-V1 cytotox 0.73µM*, MCF10A rereplic inconclusive, SW480 rerep 0.015µM* and KB-3-1 cytotox 0.0092µM*.
Screening O=C(O)c1ccc(/C=N/NC(=O)c2cc(-c3cccs3)nc3ccccc23)cc1 returned KB-V1 cytotox inconclusive, MCF10A rereplic inconclusive, SW480 rerep -2%, ELG1 DNA repair 13% and KB-3-1 cytotox inactive.
For Cc1cc(=O)n(Cc2ccccc2)c2c1c(C)nn2C the results were KB-V1 cytotox inactive and KB-3-1 cytotox inactive.
`CCOc1ccc2ccc(OCC)c(/C=N/n3cnnc3)c2c1` gave KB-V1 cytotox inactive, MCF10A rereplic 8%, SW480 rerep -5%, ELG1 DNA repair -5% and KB-3-1 cytotox inactive.
For O=C(CN1CCN(S(=O)(=O)N2CCOCC2)CC1)Nc1cc(Cl)ccc1Cl the results were KB-V1 cytotox inconclusive, MCF10A rereplic 0%, SW480 rerep 0%, ELG1 DNA repair 21µM* and KB-3-1 cytotox inactive.
Screening CCc1cccc(NC(=O)CSc2nc3ccsc3c(=O)n2CC)c1 returned KB-V1 cytotox inactive and KB-3-1 cytotox inconclusive.
For COc1ccccc1-c1nnc2n(CCc3ccccc3)c(=O)c3ccccc3n12 the results were KB-V1 cytotox inactive and KB-3-1 cytotox inactive.
For Cc1cc(C)n(-c2cc(C(C)(C)C)nc3c(-c4ccccc4)cnn23)n1 the results were KB-V1 cytotox inconclusive, MCF10A rereplic 21µM*, SW480 rerep 1%, ELG1 DNA repair inconclusive and KB-3-1 cytotox inactive.
For CCCCOc1ccccc1NC(=O)Cn1c(-c2cncs2)nc2ccccc21 the results were KB-V1 cytotox inactive and KB-3-1 cytotox inactive.
Screening CCOc1ccc(N(C(=O)c2snc(C(N)=O)c2N)C(C(=O)NCC2CCCO2)c2ccco2)cc1 (stereo unspecified) returned KB-V1 cytotox inactive, MCF10A rereplic 9%, SW480 rerep inconclusive, ELG1 DNA repair -3% and KB-3-1 cytotox inactive.
CC(C)c1ccc(/C=N/NC(=O)c2ccccc2Cl)cc1 was read as KB-V1 cytotox 4.6µM*, MCF10A rereplic 5.8µM*, SW480 rerep 13µM*, ELG1 DNA repair inconclusive and KB-3-1 cytotox 15µM*.
`COc1ccc(O)c(C(=O)/C=C/c2cc3ccccc3o2)c1` gave KB-V1 cytotox inactive, MCF10A rereplic 2.6µM*, SW480 rerep inconclusive and KB-3-1 cytotox inactive.
For Nc1ccc2ncccc2c1N the results were KB-V1 cytotox inactive, MCF10A rereplic inconclusive, ELG1 DNA repair 10µM* and KB-3-1 cytotox inactive.
For O=C(C[C@H]1CC[C@@H]2[C@H](COC[C@H](O)CN2Cc2cccc(F)c2)O1)NCc1cccc(F)c1 the results were KB-V1 cytotox inactive and KB-3-1 cytotox inactive.
Screening O=C(Nc1ccc(Cl)cc1Cl)[C@@H]1CC=C[C@@H]2CCN(Cc3ccccc3)C(=O)[C@@H]21 returned KB-V1 cytotox inconclusive and KB-3-1 cytotox inactive.
For COc1ccc(-c2nnn(CC(=O)N(CC(=O)NC3CCCC3)Cc3ccco3)n2)cc1OC the results were KB-V1 cytotox inactive, MCF10A rereplic -2%, SW480 rerep -6%, ELG1 DNA repair -10% and KB-3-1 cytotox inactive.
COc1cccc(N2CCN(C(=O)c3cc4c(s3)-c3c(C)cccc3OC4)CC2)c1 was read as KB-V1 cytotox inactive and KB-3-1 cytotox inactive.
`COc1ccc(N(C(=O)Cc2cccs2)C(C(=O)NC2CCCC2)c2ccncc2)cc1` (stereo unspecified) gave KB-V1 cytotox inconclusive, MCF10A rereplic -1%, SW480 rerep -2%, ELG1 DNA repair -10% and KB-3-1 cytotox inactive.
`COc1ccc(-c2n[nH]c(C)c2-c2ccc(Cl)cc2)c(O)c1OC` gave KB-V1 cytotox inconclusive, MCF10A rereplic 18µM*, SW480 rerep 5%, ELG1 DNA repair 12µM* and KB-3-1 cytotox inconclusive.
COc1cc(C2CC(=O)Nc3ccccc3S2)cc(OC)c1OC (stereo unspecified) was read as KB-V1 cytotox 10µM*, MCF10A rereplic inconclusive, SW480 rerep 5%, ELG1 DNA repair 10µM* and KB-3-1 cytotox inactive.
For CC(C)[C@H](N)c1nnc(SCc2ccc(Cl)cc2)o1 the results were KB-V1 cytotox 16µM*, MCF10A rereplic 0%, SW480 rerep -22%, ELG1 DNA repair -2% and KB-3-1 cytotox inactive.
Screening COc1ccc(C(=O)Nc2ccccc2N2CCOCC2)cc1[N+](=O)[O-] returned KB-V1 cytotox 21µM*, MCF10A rereplic 3%, SW480 rerep -105%, ELG1 DNA repair 13% and KB-3-1 cytotox inactive.
Screening CCOC(=O)C/C(=N\Nc1ncnc2ccccc12)c1ccccc1 returned KB-V1 cytotox 16µM*, MCF10A rereplic 28%, SW480 rerep -4%, ELG1 DNA repair 7% and KB-3-1 cytotox inactive.
For CCCCn1c(=NC(C)=O)c(C#N)cc2c(=O)n3cccc(C)c3nc21 the results were KB-V1 cytotox inactive, MCF10A rereplic 12µM*, SW480 rerep 21µM* and KB-3-1 cytotox inconclusive.
